# Experimental data published in PubChem BioAssay (NCATS).
# Records with an inconclusive call do not appear. Calls of active or inactive are those of the source. Calls come from the whole dose curve; as a rule, active = well fitted cell-killing curve with a large enough effect; inconclusive = small, poorly fitted or top-dose-only effect; inactive = flat fitted curve, though single readings scatter.
# Assay: Cell Viability - Mesenchymal (AID 546);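 note: cells exposed to compound for 40 hours before reading; 0% = DMSO only and -100% = 100 µM tamoxifen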
# Details: mesenchymal cells viability, qHTS; series mostly up to 91.7 µM; activity change, negative = cytotoxicity: at the top concentration
# From the text: NIH Chemical Genomics Center [NCGC]
# NIH Molecular Libraries Screening Centers Network [MLSCN]
# National Institutes of Environmental Health Sciences [NIEHS]
# National Toxicology Program [NTP]
# We have developed a 1536-well cell-based assay for quantitative high throughput screening (qHTS) against a number of cell lines to determine in vitro cytotoxicity of small molecules. This particular assay uses the kidney mesenchymal cell line which is derived from normal human renal glomeruli.
# NCGC Assay Protocol Summary:
# The CellTiter-Glo luminescent cell viability assay (Promega) is a homogeneous method to measure the number of viable cells in culture. The end point readout of this assay is based on quantitation of intracellular ATP, an indicator of metabolic activity, using the luciferase reaction. Luciferase catalyzes the oxidation of beetle Luciferin to oxyluciferin and light in the presence of ATP. The luminescent signal is proportional to amount of ATP present.
# Using the CellTiter-Glo luminescent cell viability assay, the amount of cellular ATP was measured in the kidney mesenchymal cell line with complete culture medium following compound treatment for 40 hours. The assay was performed in opaque white Kalypsys 1536-well plates. In the screen, tamoxifen and doxorubicin were used as positive controls. Library compounds were measured for their ability to cause acute toxicity in the cell line, as reflected by a decrease in intracellular ATP levels, in a concentration-dependent manner. […] AC50 values were determined from concentration-response data modeled with the standard Hill equation.
# qHTS protocol for CellTiter Glo kidney mesenchymal cells cellular assay
# [Step] [Parameter] [Value] [Description]
# 1. Reagent; 5 uL; 1000 kidney mesenchymal cells/well
# 2. Time; 5 hr; 37 °C incubation
# 4. Controls; 23 nL; Tamoxifen 0.34 uM to 100 uM & Doxorubicin 0.02 nM to 100 uM
# 5. Time; 40 hr; 37 °C incubation
# 6. Reagent; 5 uL; CellTiter Glo reagent
# 7. Time; 20 min; Room Temperature
# 8. Detection; Luminescence; Viewlux plate reader
# Keywords: cell viability, cytotoxicity, Kidney mesenchymal cell line, luminescence, NTPHTS, NTPHTS_NCGC, NIEHS, EPA, DSSTox, MLSMR, MLSCN, NIH Roadmap, qHTS, NCGC
SMILES,"activity change, negative = cytotoxicity",outcome
CNC(=O)O/N=C/C(C)(C)SC,1.78% (inactive),–
CCOP(=S)(OCC)SCSC(C)(C)C,5.92% (inactive),–
CCCCCCCCCc1ccc(O)cc1,-35.3% (inactive),–
CCSC(=O)Cl,0.767% (inactive),–
COC1=CC(=O)OC(CCc2ccccc2)C1 (stereo not given),-12.3% (inactive),–
CCc1cccc(CC)c1N(COC)C(=O)CCl,3.13% (inactive),–
CCOP(=S)(OCC)Oc1ccc([N+](=O)[O-])cc1,–,inactive
Brc1ccccc1,7.82% (inactive),–
CCCCOCCOP(=O)(OCCOCCCC)OCCOCCCC,16.6% (inactive),–
CCOc1ccc(N)cc1,7.9% (inactive),–
Clc1nc(Cl)nc(Nc2ccccc2Cl)n1,-5.54% (inactive),–
Cc1ccc2ccccc2c1,3.29% (inactive),–
C=CC(N)=O,–,inactive
CC(C)(c1ccccc1)c1ccc(O)cc1,14.6% (inactive),–
COP(=S)(OC)Oc1ccc([N+](=O)[O-])cc1,2.42% (inactive),–
Oc1ccc(Cl)cc1Cl,5.32% (inactive),–
ClC(Cl)=C(Cl)Cl,–,inactive
ClC(Cl)=C(Cl)C(Cl)=C(Cl)Cl,1.27% (inactive),–
Clc1ccc2ccccc2c1,7.96% (inactive),–
O=[N+]([O-])c1ccc(Cl)c(Cl)c1,-8.18% (inactive),–

SMILES,"activity change, negative = cytotoxicity",outcome
Cc1ccc([N+](=O)[O-])cc1C,1.72% (inactive),–
C=C(Cl)Cl,6.63% (inactive),–
O=S1OCC2C(CO1)C1(Cl)C(Cl)=C(Cl)C2(Cl)C1(Cl)Cl (stereo not given),11.1% (inactive),–
C=CCOC(C)=O,-4.8% (inactive),–
Nc1c(Cl)c(Cl)nc(C(=O)O)c1Cl,9.19% (inactive),–
Clc1cccc(C(Cl)(Cl)Cl)n1,2.17% (inactive),–
O=NN(CCO)CCO,-1.78% (inactive),–
O=C(O)COc1ccc(Cl)cc1Cl,–,inactive
OCC1CO1 (stereo not given),-0.523% (inactive),–
CC(Cl)Cl,-1.9% (inactive),–
CCCOC(=O)c1ccccc1C(=O)OCCC,-3.65% (inactive),–
COC1=CC(=O)O[C@@H](/C=C/c2ccc3c(c2)OCO3)C1,-10.5% (inactive),–
CN=C=S,12.6% (inactive),–
O=C(Cl)/C=C/C(=O)Cl,7.58% (inactive),–
CCCSC(=O)Cl,-3% (inactive),–
C=CCc1ccc2c(c1)OCO2,7.59% (inactive),–
ClC(Cl)=C(c1ccc(Cl)cc1)c1ccc(Cl)cc1,–,inactive
CCC[CH2][Sn]([Cl])([Cl])[Cl],2.8% (inactive),–
ClC1=C(Cl)C2(Cl)C3C(Cl)C=CC3C1(Cl)C2(Cl)Cl (stereo not given),-3.1% (inactive),–
N#CCCCl,–,inactive
